Test results taken from the OligoGym collection.

Each sequence was assayed against C19orf26 (assay: pooled miR-30 sensor sort-seq; sequence = guide strand). Conditions: shRNA.
Further: reference of the scale not given here.

Row | Sequence | sensor-assay potency score (higher = more potent)
1 | TCCGTCAGTGTGTACCGGCGAC | -0.95
2 | TTCGGTCTCCGCATCCTGGCAC | -0.126
3 | TTGCAGAGGAGCAGGACGCCAG | -1.16
4 | TTCCACTTCTTGACCTTGAAAT | -1.35
5 | TTCTTGACCTTGAAATAGGGGC | -0.421
6 | TCGCCTGAGTCACACTCGTGGA | -1.57
7 | TTGTCCTGCGTCTTGCGGCTCT | -0.61
8 | TTGACCTTGAAATAGGGGCTGG | -0.605
9 | TCATTGAAGGAGACCCGGCGGC | -0.71

What follows are sequences tested against C19orf33 in the same assay as above. Conditions: shRNA.

Row | Sequence | sensor-assay potency score (higher = more potent)
10 | TCCGAATCGCTGGAGCTGCTGC | -0.94
11 | AACTTTGTGGGGACTGAGCTTG | -0.364
12 | TTCTCCTTCTTCTTCACTTTGG | -0.173
13 | TGAGCTTGGGATCTCCCCCGTG | -0.899
14 | TCCGTGTCCGAATCGCTGGAGC | -1.74
15 | ATCCGTGTCCGAATCGCTGGAG | -0.418
16 | TTCACTTTGGGCTTCTTGGCCT | -0.157
17 | TTCTTCTTCACTTTGGGCTTCT | 0.272
18 | TCTCCTTCTTCTTCACTTTGGG | -0.407
19 | TCTCGTGCTGCTTGGAGCCAGC | -1.2
20 | AAGAGCTGTGGTGTCCTTGCTT | 0.114
21 | ACATCCGTGTCCGAATCGCTGG | -1.43

Each sequence was assayed against C19orf43 in the same assay as above. Conditions: shRNA.

Row | Sequence | sensor-assay potency score (higher = more potent)
22 | TTGGCTACTATTCCCGTCTTGA | 0.118
23 | TAAATAGTTATGTACATCGCAG | -0.74
24 | TAATACCTCATCCTCCGTCTTC | -0.695
25 | TGTTCTATGAAGTCTCACGAGG | -1.02
26 | TTGAACAGCTCCAGGAAGCTGC | -0.652
27 | TTGAGGGCTAGTTTGTTCCCGC | -0.869
28 | TTATCATCGTCACCGCACTGGT | -1.04
29 | AACAGCTCCAGGAAGCTGCCGT | -0.55
30 | TTTATCATCGTCACCGCACTGG | 0.198
31 | ATCATCGTCACCGCACTGGTGA | -0.305
32 | TTGGCGAACAAGTTCACGCCGC | -0.437
33 | TACTTGTTAATACCTCATCCTC | -0.735

What follows are sequences tested against C19orf48 in the same assay as above. Conditions: shRNA.

Row | Sequence | sensor-assay potency score (higher = more potent)
34 | ATAGGCCTGGTCACAATAGGGA | -0.793
35 | AAGTCCTTGTGCACTGGGTTGG | -0.738
36 | TTCTGGCCTGCTTCACCCCTGG | -0.772
37 | TGGAGCACCAGGCCAGGCGGTG | -1.89
38 | TTATCCACCTTCTCCTGGGTGT | -0.455
39 | TGTCCTTGAGAGCCAGGCCCAG | -1.6
40 | TTGGGTCCCAGCATGAGCCTGG | -0.0945
